# PLK1 PBD inh: inhibitors of human PLK1 polo-box domain binding. P53350. Plk1 PBD binding of FITC phosphopeptide, fluorescence polarization. Potency, µM, without a hit: max response, negative = inhibition, hits mostly inhibitors. actives 2.8% (n = 360,000). AID 720504; note: potency is the fitted concentration of half-maximal effect; series mostly up to about 57 µM; % is set by controls: 0 for no effect and ±100 for the full control effect; nearly all actives have a fitted effect of over 65% in size
# HP1b chromo inh: blocks HP1-beta chromodomain binding to methylated histone tails; AlphaScreen HP1-beta / biotin-H3K9me3 peptide binding; AID 540317; actives 0.56% (n = 390,000); Potency, µM (top dose mostly 114 µM), for the others: at the top dose activity change, negative = inhibition, usual class: inhibitors; P83916; note: potency is the fitted concentration of half-maximal effect; nearly all actives have a fitted effect of over 70% in size
#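 Compound inhibition of the preformed complex between 50 nM HP1-beta and 50 nM biotinylated H3K9me3 peptide was read by AlphaScreen. Buffer was PBS pH 7.4 with 0.01% Tween-20. Incubations ran 30 min at room temperature, with 10 ug/mL donor/acceptor beads.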
# BAZ2B block: BAZ2B (human) inhibition; Q9UIF8; AlphaScreen BAZ2B-H3K14Ac peptide displacement; Potency, µM (doses to about 114 µM), for the others: at the highest dose activity change, negative = inhibition, most hits filed as inhibitors; actives 4.4% (n = 360,000); AID 504333; note: potency is the fitted concentration of half-maximal effect; % is set by controls: 0 for no effect and ±100 for the full control effect; nearly all actives have a fitted effect of over 60% in size
#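 Complex of BAZ2B and biotin-H3K14Ac (50 nM apiece) forms over 30 min at RT, then faces library compounds up to 110 uM for another 30 min; AlphaScreen beads added, 20 min dark incubation, luminescence read.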
# JMJD2A Tudor: inhibitors of human JMJD2A Tudor domain; AlphaScreen JMJD2A-Tudor / H3K4me3 peptide binding; Potency, µM (series often up to 114 µM), for the others: at the highest dose activity change, negative = inhibition, usual class: inhibitors; actives 4.4% (n = 390,000); AID 504339; note: potency is the fitted concentration of half-maximal effect; % is set by controls: 0 for no effect and ±100 for the full control effect; nearly all actives have a fitted effect of over 50% in size
# G9a block: inhibitors of human histone lysine methyltransferase G9a; Q96KQ7; actives 8.8% (n = 350,000); Potency, µM (top dose mostly 102 µM), for the others: at the highest dose activity, negative = inhibition, most hits filed as inhibitors; G9a H3K9 monomethylation, AlphaScreen, 2 h; note: potency is the fitted concentration of half-maximal effect; % is set by controls: 0 for no effect and ±100 for the full control effect; nearly all actives have a fitted effect of over 75% in size
# Target sequence (Q96KQ7 913-1193 limits assumed): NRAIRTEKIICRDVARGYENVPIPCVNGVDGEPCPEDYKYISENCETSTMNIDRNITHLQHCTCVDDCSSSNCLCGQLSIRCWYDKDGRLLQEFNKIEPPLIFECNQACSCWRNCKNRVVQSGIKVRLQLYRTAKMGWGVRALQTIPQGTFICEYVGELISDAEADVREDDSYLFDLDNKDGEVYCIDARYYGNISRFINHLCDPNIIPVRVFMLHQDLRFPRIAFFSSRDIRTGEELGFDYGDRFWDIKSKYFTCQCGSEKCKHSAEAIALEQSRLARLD
#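 Compounds were preincubated with 20 nM G9a for 15 min, after which biotinylated H3K9 peptide (500 nM) and SAM (20 uM) started a 2 h room-temperature reaction. Monomethylated product was quantified by antibody-based AlphaScreen chemiluminescence.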
# PI5P4Ka inh: blocks human PI5P4K alpha kinase activity | P48426 | PI5P4Kalpha enzyme, ADP-Glo luminescence, 60 min; active compounds read low | max response, % | actives 1.2% (n = 330,000) | AID 652105; active = max response of -50% or lower; inconclusive = between -30% and -50%; inactive = -30% or higher; note: value at the top dose of about 77 µM; % is set by controls: 0 for no effect and ±100 for the full control effect
# Target sequence (P48426 whole entry, looked up): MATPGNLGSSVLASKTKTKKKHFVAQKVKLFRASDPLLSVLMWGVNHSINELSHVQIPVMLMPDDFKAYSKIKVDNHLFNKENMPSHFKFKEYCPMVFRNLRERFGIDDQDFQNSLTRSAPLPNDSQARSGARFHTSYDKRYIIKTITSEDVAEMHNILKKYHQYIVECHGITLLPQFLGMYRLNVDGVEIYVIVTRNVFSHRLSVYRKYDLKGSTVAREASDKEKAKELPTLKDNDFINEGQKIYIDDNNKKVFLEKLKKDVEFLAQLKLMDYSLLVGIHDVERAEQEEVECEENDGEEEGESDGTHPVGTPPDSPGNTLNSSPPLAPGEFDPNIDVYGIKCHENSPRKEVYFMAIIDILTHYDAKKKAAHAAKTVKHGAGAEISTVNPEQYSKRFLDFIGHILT
#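 Quantitative HTS of the MLSMR library against PI5P4Kalpha with substrate. ATP added last at 5 microM final; room temperature, 60 minutes. Remaining ATP depleted, ADP converted and read as luminescence.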
# * marks the source's active call; other numbers are inactive results; u = inconclusive; x = no result given; [ ] = remark or other dose. Hits are enriched below; roughly 12% of the tested compounds scored in any of these assays. Unless noted, calls come from the whole dose curve; as a rule, active = well fitted curve in the direction sought with a large enough effect; inconclusive = small, poorly fitted or top-dose-only effect, or another doubt; inactive = no such curve, though single readings can be large; an effect the other way counts as inactive or inconclusive.
SMILES,PLK1 PBD inh,HP1b chromo inh,BAZ2B block,JMJD2A Tudor,G9a block,PI5P4Ka inh
CCN(c1ccccc1)c1nnc(NC(=O)Nc2cccc(Br)c2)s1,x,29.4%,-8.9%,-3.6%,-29.6%[59 µM],x
CC(C)NC(=O)/C(=C/c1ccco1)c1ccccc1,-17.3%,9.7%,-7.5%,-9.1%,x,2.9
Nc1c(C=C2C=CC(=O)C=C2)c(=O)nc2sc(CC(=O)N3CCCC3)nn12,-3.3%,66.6%,-10.7%,-6.9%,16.0%[0.0925 µM],-13.2
COc1cc(CNc2ccc(N3CCOCC3)cc2)cc(Br)c1OC,-14.4%,u,39.8µM*,39.8µM*,17.8µM*,-2.3
COc1ccccc1NC(=O)Cc1nc(CCl)cs1,-1.3%,23.7%,56.2µM*,u,6.31µM*,1.5
CC[n+]1ccc(C)c2cc(P(=O)(c3ccccc3)c3ccccc3)ccc21,u,u,44.7µM*,u,u,-15.7
Cc1nnc(NC(=O)C2CCN(S(=O)(=O)c3cc([N+](=O)[O-])ccc3Cl)CC2)o1,-3.0%,26.8%,15.8µM*,10µM*,u,-19.5
S=C1CSc2ccccc2N1,-7.8%,2.5%,-15.3%,-16.8%,u,-8.1
CCCC1(C)C(C#N)C(=O)NC(=O)C1C#N (stereo not drawn),3.3%,21.6%[57 µM],x,2.1%,x,-22.9
CN(C)S(=O)(=O)c1ccc2c(c1)N(CC(=O)N1CCN(c3ccccc3F)CC1)CCS2,x,7.4%[57 µM],-22.9%,-20.1%,-1.7%[59 µM],x
CCC(=O)NC(c1ccc(Cl)cc1Cl)c1ccc2cccnc2c1O (stereo not drawn),3.1%,40.3%,-4.6%,-28.1%,16.5%,2.7
O=C1Nc2ccccc2C(=O)N(C2CCCC2)C1C(=O)NC1CC1 (stereo not drawn),-10.8%,x,x,x,x,-5.8
Cc1nc2c(C)cccn2c1/C(O)=C1\C(=O)C(=O)N(CCN2CCOCC2)C1c1ccncc1 (stereo not drawn),-9.0%,u,79.4µM*,5.62µM*,-50.6%[12.7 µM],-0.6
Cc1csc(CN(C)C(=O)C2CCC(=O)N(CCN(C)C)C2)n1 (stereo not drawn),1.3%,48.5%,8.8%,2.3%,-45.5%,-5.9
Cc1ccccc1NC(=O)C1CCN(C(=O)c2cnn(-c3ccccc3)c2-n2cccc2)CC1,x,8.4%,-2.2%,-14.1%,10.9%[59 µM],x
CCC(C)c1ccc(NC(=S)Nc2ccc(OC)cc2C)cc1 (stereo not drawn),-20.1%,-22.4%,-5.3%,-25.7%,4.47µM*,1.6
CCN(CC)c1ccc(NC(=S)NCC2CCCO2)cc1 (stereo not drawn),-8.1%,u,44.7µM*,u,u,-1.2
COc1ccc(NC(=O)c2ccc(-c3ccccc3C(F)(F)F)o2)cc1,-19.3%,35.2%,7.8%,-12.9%,70.8µM*,-0.3
CCCn1c(=O)c(C(=O)NCCc2ccccc2)c(O)c2ccccc21,-12.0%,259.5%,84.6%,119.9%,208.3%,11.0
CCN(CC)c1ccc(C(=O)NC(=S)N2CCN(Cc3ccc4c(c3)OCO4)CC2)cc1,-4.4%,-19.7%,u,u,39.8µM*,1.2
CC1(C(=O)NS(=O)(=O)c2ccccc2Cl)CCN1C(=O)C1CCCCC1 (stereo not drawn),-5.7%,x,x,x,x,5.3
Cc1cccc(OCc2n[nH]c(=S)o2)c1,-14.7%,12.5%,-39.0%,u,10µM*,-4.6
O=C(COC(=O)C1CC2CCCC(C1)C2=O)c1cccc(Br)c1 (stereo not drawn),-13.1%,50.7%,14.5%,-2.3%,u,1.8
O=S1(=O)N=C(N/N=C/c2ccccn2)c2ccccc21,3.9%,34.8%,35.5µM*,79.4µM*,15.9%,-11.1
COCCNC(=S)NCc1ccc2[nH]c3c(c2c1)CCCC3,-11.9%,-18.1%,x,56.2µM*,44.7µM*,-0.4
SMILES,PLK1 PBD inh,HP1b chromo inh,BAZ2B block,JMJD2A Tudor,G9a block,PI5P4Ka inh
O=c1cc(O)n(-c2ccc(Cl)cc2)c(=S)[nH]1,-20.6%,41.0%,-1.7%,-16.0%,10µM*,-20.5
CCOC(=O)c1ccc(-c2ccc(N3C(c4cccc(OC)c4)=Cc4ccc(F)cc4C3CC(C)=O)cc2)cc1F (stereo not drawn),0.9%,x,x,x,x,0.3
COc1ccc(/C=N/NC(=O)Nc2cccc3nsnc23)cc1,23.8µM*,11.0%,-28.2%,70.8µM*,-0.4%[59 µM],4.0
COc1ccc(NC(=O)CN(C)C(=O)c2ccc3c(c2)OCCO3)cc1,-2.7%,21.3%,6.7%,-9.7%,0.2%,-1.3
Cn1[nH]cc(C=NC(N)=O)c1=O,-8.4%,4.5%,x,-11.8%,x,-4.7
c1ccc(C2=NNC(c3ccccn3)=NN2)nc1,-1.2%,49.5%,2.82µM*,7.08µM*,31.6µM*,2.1
O=c1[nH]n(-c2ccccn2)c(=O)c2ccccc12,29.9µM*,-20.6%,x,79.4µM*,u,-8.5
Cc1nn(-c2ccccc2)c2c1C(c1ccc(O)c(O)c1)N1C(=N2)C(Nc2ccccc2)=Nc2ccccc21 (stereo not drawn),-5.9%,40.1%,1.5%,-10.1%,28.2%[0.501 µM],-5.4
COc1ccc(CN2C(=O)CSCC2(C)C(=O)NCc2ccccc2)cc1 (stereo not drawn),-3.2%,x,x,x,x,-1.4
Clc1ccc2c(c1)NC(c1ccncc1)=NC(c1cccs1)=N2,x,-5.0%,u,u,28.2µM*,x
CCCCNCC(O)(c1ccc(Cl)cc1)c1ccc(Cl)cc1,-27.5%,10.0%,1.9%,0.7%,0.9%,6.0
CC1(C(=O)NS(=O)(=O)c2ccccc2Cl)CCN1C(=O)CC1CC1 (stereo not drawn),-4.4%,x,x,x,x,-4.9
Cc1cc2n(n1)C(c1ccc(N(C)C)cc1)Nc1ccccc1-2 (stereo not drawn),1.4%,-44.6%,33.1%,44.7µM*,29.4%[59 µM],x
COc1cc2c(cc1OC)C1(NCC2)C(=O)Nc2ccccc21 (stereo not drawn),-5.1%,9.2%,-1.5%,-8.1%,-3.6%[59 µM],x
CC(=O)N1c2ccc(S(=O)(=O)N3CCC(C(=O)Nc4cccc(C(F)(F)F)c4)CC3)cc2CC1C (stereo not drawn),26.7µM*,-0.9%,-20.7%,-25.0%,14.9%,4.4
CC1(Oc2ccccc2)CCN(Cc2csc3ccccc23)C1 (stereo not drawn),-10.2%,x,x,x,x,6.2
CCC(=O)N1Cc2cc(C(=O)Nc3nccs3)nc(-c3cccc(-c4ccccc4OC)c3)c2[C@H]1CCO,-1.9%,x,x,x,x,-0.7
N#Cc1ccc(C(=O)NCC2CCCCC2)cc1,0.6%,21.5%,0.9%,12.0%,50.1µM*,4.0
COc1ccc(C(NC(=O)C(C)C)c2ccc3cccnc3c2O)cc1 (stereo not drawn),-11.6%,46.3%,44.7µM*,-26.0%,x,1.2
Cc1cccc(C(=O)NC(=S)Nc2ccc(S(=O)(=O)N3CCN(C)CC3)cc2)c1,21.2µM*,u,u,u,u,-10.0
Cc1ccc(C2=NN(CC(=O)NCCCN(CC(C)C)CC(C)C)C(=O)CC2)cc1,x,7.7%,-0.5%,-16.5%,10.9%[59 µM],x

# High-throughput results: PubChem, National Center for Advancing Translational Sciences (NCATS)
